Source: PubChem BioAssay (several laboratories)
A selection: hits, their analogues and other compounds. The true share with any hit is near 22%.
CYP2C9 inh: inhibitors of human CYP2C9 | inhibition, % at 5 µM | 96,000 compounds, 20% hits | AID 777 | P11712 | CYP2C9 Supersomes, luciferin-H conversion, luminescence;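 active = blocking of liver enzyme CYP2C9 beyond about 50% at 5 µM, limit read from the data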
Target sequence (P11712 whole entry, looked up): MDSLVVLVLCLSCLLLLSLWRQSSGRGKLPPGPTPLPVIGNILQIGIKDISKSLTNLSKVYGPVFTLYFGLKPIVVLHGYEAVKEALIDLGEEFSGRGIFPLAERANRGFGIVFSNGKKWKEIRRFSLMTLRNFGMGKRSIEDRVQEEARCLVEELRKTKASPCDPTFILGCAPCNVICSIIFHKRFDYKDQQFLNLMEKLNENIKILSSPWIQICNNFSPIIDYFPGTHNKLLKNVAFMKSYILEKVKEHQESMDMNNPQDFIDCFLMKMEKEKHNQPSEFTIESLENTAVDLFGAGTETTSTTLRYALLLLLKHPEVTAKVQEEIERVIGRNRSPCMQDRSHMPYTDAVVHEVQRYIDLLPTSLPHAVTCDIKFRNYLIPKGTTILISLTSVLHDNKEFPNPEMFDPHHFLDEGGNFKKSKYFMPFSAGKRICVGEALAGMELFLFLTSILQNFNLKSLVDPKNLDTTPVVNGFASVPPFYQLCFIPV
CYP2C19 inhib: inhibitors of human CYP2C19; 96,000 compounds, 21% hits; AID 778; inhibition, % at 5 µM; CYP2C19 Supersomes, luciferin-H EGE luminescence, 30 min; P33261;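 active = CYP2C19 inhibition above a set limit at 5 µM in the primary screen, cut at about 50% in these data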;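 note: plate controls were negative control wells for no effect and 2.5 mM tranylcypromine positive control for full effect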
Measles CPE: protection of cells from measles virus. protection (pct of control), % at 4 µM. Measles virus-infected cells, CPE protection, absorbance. 140,000 compounds, 1.5% hits; in the data active = protection mostly above about 24%, no sharp cut-off; inactive = mostly below about 26%
CYP2C19 activ: cytochrome P450 2C19 (human) activation; 96,000 tested, under 10 active; activation factor at 5 µM; P33261; recombinant CYP2C19, luciferin-H EGE luminescence; active compounds read high; 0 = fully inhibited enzyme, 1 = untreated enzyme;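 active = activation factor of at least 2 at 5 µM in the primary screen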;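 note: 0 = wells with 2.5 mM tranylcypromine and 1 = vehicle-only wells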
CYP2C9 activ: activators of human CYP2C9; P11712; recombinant CYP2C9, luciferin-H conversion, luminescence; active compounds read high; factor 1 = untreated enzyme, 0 = blocked; activation factor at 5 µM; 96,000 compounds, 1.4% hits;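 active = activation factor of 2 or more for CYP2C9 at a 5 µM dose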;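 note: 0 = sulfaphenazole-blocked wells and 1 = vehicle-only wells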
Starred values were filed as active, the others as inactive; . = no result given.

SMILES	CYP2C9 inh	CYP2C19 inhib	Measles CPE	CYP2C19 activ	CYP2C9 activ
Cc1ccc(S(=O)(=O)N(C)CC(O)Cn2c3ccccc3c3ccccc32)cc1 (stereo not drawn)	88*	44	39*	0.6	0.1
Cc1cc(-c2cccnc2)c(C#N)c(SCc2cccc(F)c2)n1	-79	69*	6	0.3	1.8
O=C(Nc1ccc(NC(=O)C2CC2)nc1)c1cccs1	37	30	57*	0.7	0.6
Cc1ccc(C(CC(=O)NCc2ccco2)c2ccccc2)c(O)c1 (stereo not drawn)	46	61*	4	0.4	0.5
Cc1cc(C)cc(-n2c(C)cc(C(=O)CSc3nnnn3C)c2C)c1	64*	61*	8	0.4	0.4
CCCC1Cc2c(sc3nc(SC)nc(N)c23)CO1 (stereo not drawn)	11	38	3	0.6	0.9
CC(C)n1nnc2c(=O)oc3ccccc3c21	.	.	7	.	.
Nc1nonc1-c1nc2ccccc2[nH]1	16	21	2	0.8	0.8
CCCCC1CC1C(=O)Nc1ccc(OC)c(OC)c1 (stereo not drawn)	59*	92*	8	0.1	0.4
Cc1ccc(CN2CCN(/N=C\C(Br)=C\c3ccccc3)CC2)cc1	.	.	22	.	.
COc1cc2c(c(OC)c1)C(c1ccncc1)CC(=O)N2 (stereo not drawn)	90*	76*	16	0.2	0.1
Cc1ccc(-n2c(SCC(=O)N3CCCC3)nc3c(c2=O)SCC3)cc1	-2	-16	14	1.2	1
CCCCN(Cc1ccco1)C(=O)c1cc2c(=O)[nH]c3ccc(C)cc3c2s1	72*	50*	11	0.5	0.3
C=CCSC(=S)NC1CCS(=O)(=O)C1 (stereo not drawn)	.	.	6	.	.
CCC1Oc2ccccc2N(CC(=O)NCCC2=CCCCC2)C1=O (stereo not drawn)	41	89*	3	0.1	0.6
Cc1ccc(OCCN2C(=O)S/C(=C\c3ccc(C)o3)C2=O)cc1	.	.	13	.	.
COc1cccc(C2N(c3cccc(Cl)c3)C(=O)C3CCCN32)c1 (stereo not drawn)	88*	70*	1	0.3	0.1
Cc1onc(-c2ccccc2)c1C(N)=O	-10	-2	2	1	1.1
COC(=O)Cn1c(=O)cnc2ccccc21	-13	-5	8	1.1	1.1
COc1ccc(-c2cc(N)n(S(=O)(=O)Cc3ccccc3)n2)c(OC)c1	.	.	17	.	.
O=C(N1CCOCC1)C1(c2ccccc2)CCCCC1	5	69*	5	0.3	0.9
Cc1ccc(NC(NC(=O)c2cccs2)C(Cl)(Cl)Cl)cc1 (stereo not drawn)	99*	95*	3	0.1	0
COc1cccc2cc(C(=O)C3=C(O)C(=O)N(CCN4CCOCC4)C3c3cccs3)oc12 (stereo not drawn)	-22	-10	29	1.1	1.2
COc1ccc(NC(=O)Nc2ccc(N(C)C)cc2)cc1	21	86*	-1	0.1	0.8
Cc1cccc(-n2c(CCN3C(=O)c4ccccc4C3=O)nc3ccccc3c2=O)n1	10	12	14	0.9	0.9
SMILES	CYP2C9 inh	CYP2C19 inhib	Measles CPE	CYP2C19 activ	CYP2C9 activ
Cc1ccnc(NC(=S)NC(=O)/C=C/c2ccco2)c1	53*	-15	5	1.1	0.5
COc1ccc2c(c1)c(C(=O)N/N=C/c1ccc(OC)c(OC)c1)c(C)n2C	.	.	17	.	.
Clc1nccnc1-c1ccccc1	.	.	7	.	.
O=C1CC(c2ccncc2)c2cc3c(cc2N1)OCO3 (stereo not drawn)	68*	48	4	0.5	0.3
O=C(Oc1ccc2ccccc2c1)c1ccccc1	14	-3	7	1	0.9
COc1ccc(C(C[N+](=O)[O-])c2c(-c3ccccc3)cc3ccccn23)cc1 (stereo not drawn)	74*	75*	0	0.2	0.3
CC(OC(=O)c1cccc(NS(C)(=O)=O)c1)C(=O)Nc1ccc(N2CCOCC2)cc1 (stereo not drawn)	-11	-3	5	1	1.1
CCCn1nnnc1NC(=O)c1cccs1	16	8	3	0.9	0.8
CCOC(=O)c1c(N2C(=O)C=CC2=O)sc(C)c1C	19	9	2	0.9	0.8
